A selection: hits, their analogues and other compounds. The true share with any hit is near 2.4%.
Pol eta inh: qHTS for Inhibitors of Polymerase Eta. actives 1.2% (n = 390,000). AID 588591, 2011. Potency, µM (highest dose often 114 µM), most hits filed as inhibitors. recombinant Pol eta, fluorescent DNA replication assay
Target sequence (Q9Y253 whole entry, looked up): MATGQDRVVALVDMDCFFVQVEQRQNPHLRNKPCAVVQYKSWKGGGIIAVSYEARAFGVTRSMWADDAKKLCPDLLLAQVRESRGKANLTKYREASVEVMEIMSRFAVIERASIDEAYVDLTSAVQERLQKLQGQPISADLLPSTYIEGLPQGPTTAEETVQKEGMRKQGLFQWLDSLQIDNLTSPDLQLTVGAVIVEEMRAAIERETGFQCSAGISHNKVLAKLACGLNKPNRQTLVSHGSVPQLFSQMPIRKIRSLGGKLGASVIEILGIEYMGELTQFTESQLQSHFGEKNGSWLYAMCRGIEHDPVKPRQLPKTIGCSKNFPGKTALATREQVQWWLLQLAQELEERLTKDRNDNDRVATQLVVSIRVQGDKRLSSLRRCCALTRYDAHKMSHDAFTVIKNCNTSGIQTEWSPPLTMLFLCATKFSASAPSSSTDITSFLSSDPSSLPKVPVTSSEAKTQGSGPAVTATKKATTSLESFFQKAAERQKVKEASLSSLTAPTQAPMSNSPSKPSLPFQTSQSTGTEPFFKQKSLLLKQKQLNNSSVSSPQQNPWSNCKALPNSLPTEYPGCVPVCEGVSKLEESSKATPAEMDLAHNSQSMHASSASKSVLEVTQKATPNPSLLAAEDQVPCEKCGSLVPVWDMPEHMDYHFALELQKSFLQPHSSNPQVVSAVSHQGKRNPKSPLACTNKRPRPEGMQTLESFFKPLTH
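Pol eta (10 nM) was preincubated with compounds for 15 min at room temperature, after which fluorescent replication substrate (50 nM final) was added to start the reaction. Fluorescence was read kinetically at 0 and 10 min.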
Pol iota inh: qHTS for Inhibitors of Polymerase Iota; DNA polymerase iota (Homo sapiens), Q9UNA4; Pol iota fluorescent replication assay, 10 min; Potency, µM (series often up to 115 µM), actives largely listed as inhibitors; actives 1% (n = 390,000)
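Pol iota at 10 nM preincubated 15 min with compounds at room temperature; reaction started with fluorescent substrate, 50 nM final. Fluorescence read kinetically at 0 and 10 min; buffer-only wells as negative control.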
WRN inhibitor: qHTS for Inhibitors of WRN Helicase; WRN helicase unwinding, fluorescent forked duplex, kinetic; Potency, µM (titrated, usually from 114 µM), most hits filed as inhibitors; actives 0.46% (n = 360,000); AID 651768, 2012; also: nearly all actives have a fitted effect of over 55% in size
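Kinetic red-fluorescence monitoring (525/598 nm) tracks WRN helicase activity after 100 nM fluorophore-quencher forked duplex and 2 mM ATP are added to 20 nM enzyme pretreated 15 min at room temperature with compound.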
FEN1 inh: qHTS Assay for the Inhibitors of Human Flap endonuclease 1 (FEN1); Potency, µM (highest dose often 114 µM), hits mostly inhibitors; actives 0.35% (n = 390,000); Recombinant FEN1 flap cleavage, fluorescence, 15 min; also: nearly all actives have a fitted effect of over 65% in size
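FEN1 at 10 nM preincubated with compounds 15 min at room temperature, then flap DNA substrate added at 50 nM final. Signal read at 0 and 15 min; concentration-response fitted with four-parameter Hill equation.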
Pol kappa inh: qHTS for Inhibitors of Polymerase Kappa; DNA polymerase kappa (Homo sapiens), Q9UBT6; purified Pol kappa, fluorescent DNA synthesis assay, 10 min; Potency, µM (titrated, usually from 107 µM), hits mostly inhibitors; actives 0.53% (n = 400,000)
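10 nM Pol kappa preincubated 15 min at room temperature with compounds, then reaction started with substrate at 50 nM final. Fluorescence read kinetically at 0 and 10 min; buffer-only wells served as negative control.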
Pol beta inh: qHTS Assay for Inhibitors of DNA Polymerase Beta | Pol beta primer extension/strand displacement, fluorescence kinetic | Potency, µM (series often up to 114 µM), actives largely listed as inhibitors | actives 1.3% (n = 340,000) | AID 485314, 2010
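Pol beta (10 nM) and compounds were preincubated 15 min at room temperature, then 50 nM substrate (final) started primer extension/strand displacement. Reads were taken at 0 and 10 min; concentration-response data were fitted to a four-parameter Hill equation.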
A number is an active result; 0 = inactive; ? = inconclusive; - = no result shown; ! = repeats disagree; [ ] = another dose, or the depositor's remark. Calls follow the shape of the dose curve; as a rule, active = well fitted curve in the direction sought with a large enough effect; inconclusive = small, poorly fitted or top-dose-only effect, or another doubt; inactive = no such curve, though single readings can be large; an effect the other way counts as inactive or inconclusive.

SMILES | Pol eta inh | Pol iota inh | WRN inhibitor | FEN1 inh | Pol kappa inh | Pol beta inh
CC1CCC(NC(=O)c2ccc3c(c2)N(Cc2cccc(F)c2)C(=O)c2ccccc2S3)CC1 (configuration not stated) | ? | 89µM | - | 0 | 0 | 0
O=C1CCN(Cc2ccccc2)CCN1CCSc1ccccc1 | 0 | 79.4µM! | 0 | 0 | ? | 0
COc1ccccc1C(=O)NC1(C(F)(F)F)NC(=O)N(CCc2ccccc2)C1=O (configuration not stated) | 0 | 79µM | - | 0 | 0 | 0
O=c1cc2nc(-c3ccccc3)nc(SCc3cccc(Br)c3)n2[nH]1 | ? | 0 | - | 0 | 0 | ?
COc1cc(NCCCCCCN)c2ncccc2c1OC | 44.7µM | 11.2µM | 50.1µM | ? | 0 | -
O=c1c2ccccc2sn1-c1nccs1 | 0 | 0 | 25µM | ? | 0 | 0
COc1cccc(-c2nc3c(c(SCc4ccccc4)n2)Cc2c(CO)cnc(C)c2O3)c1 | 0 | 0 | - | 0 | 0 | 0
COc1ccc(Nc2ncc3c(n2)CCN(Cc2sccc2C)C3)c(OC)c1 | - | 0 | - | 0 | 0 | 0
COCCNC(=O)c1cc(Sc2nnc(C)s2)nc2ccccc12 | - | - | - | - | - | 0
O=C(/C=C/[C@H]1O[C@@H](n2ccc(=O)[nH]c2=O)[C@H](O)[C@@H]1O)N1CCN(Cc2ccc(F)cc2)CC1 | - | - | 0 | - | - | -
N#C/C(=C\c1ccc(OC(=O)c2cccs2)cc1)c1nc2ccccc2[nH]1 | ? | 0 | ? | 0 | 0 | 35.5µM
CCn1c(O)c(/C=C2\C=NN=C2c2ccc(C)cc2)sc1=S | 0 | 89.1µM | 0[11.6 µM] | 0 | 0 | 0
Cc1ccn2c(=O)nc(SCC(=O)Nc3cccc4ccccc34)nc2c1 | 79.4µM | ? | 0[11.6 µM] | 0 | 0 | -
CCC(=O)NC(c1ccco1)c1cc(Cl)c2cccnc2c1O (configuration not stated) | 0 | 0 | 0 | ? | 0 | ?
O=C(NN=C1CCCC1)c1cc(O)cc(O)c1 | 50.1µM | 35.5µM | 0 | 0 | ? | 20µM
c1ccc2c(-c3cc(NCc4ccncc4)n4nccc4n3)cccc2c1 | - | - | 0 | - | - | -
O=C(N/N=C/c1ccc(O)cc1O)c1ccc(NC(=O)C2CCCCC2)cc1 | 35.5µM | ? | 0[11.6 µM] | 0 | 0 | 0
O=C(CSc1nc2ccccc2c(=O)n1Cc1ccccc1)Nc1ccc(Br)cc1C(=O)O | 89.1µM | ? | 0[11.6 µM] | 0 | 0 | ?
COc1ccccc1NS(=O)(=O)c1ccc(N/N=C/c2ccccc2OCC(=O)O)c([N+](=O)[O-])c1 | ? | ? | 0 | ? | 0 | 0
O=[N+]([O-])c1cc2no[n+]([O-])c2cc1N1CCCCC1 | 15.8µM | ? | ? | 50.1µM | ? | -
CC(C)(C)c1ccc(CN(Cc2ccco2)c2cnc(S(C)(=O)=O)nc2C(=O)Nc2ccc(F)cc2)cc1 | 0 | 0 | - | 0 | 0 | 0
CCOCCCNC(=O)c1cc(Sc2cccc(Cl)c2)nc2ccccc12 | 0 | 0 | - | 0 | 0 | 0
CCc1ccc(-c2cn3c(n2)sc2cc(C(=O)NC4CCCCC4)ccc23)cc1 | 0 | 0 | - | 0 | 0 | 0
O=[N+]([O-])c1ccc2nc(-c3ccc(Cl)cc3)[nH]c2c1 | ? | 0 | 0 | ? | 0 | 0
CCOC(=O)c1c(SCCN2CCCC2)n(-c2ccccc2)c(=S)n(-c2ccccc2)c1=O | 0 | 0 | 0 | 0 | 0 | -
SMILES | Pol eta inh | Pol iota inh | WRN inhibitor | FEN1 inh | Pol kappa inh | Pol beta inh
CSc1nc(NCCOCCO)c2sc3nc(-c4ccco4)c4c(c3c2n1)CCC4 | 0 | 0 | 0 | 0 | 0 | 3.5µM
COc1cccc(Nc2nc3ccc(C)cc3nc2-n2nc(C)cc2C)c1 | 0 | 0 | - | 0 | 0 | 0
Cc1ccc(-c2c(CN3CCN(c4cccc(C(F)(F)F)c4)CC3)csc2C)cc1 | 0 | 0 | - | 0 | 0 | 0
O=C(/C=C\c1ccco1)Nc1cc([N+](=O)[O-])ccc1F | 0 | 0 | 0 | 0 | 0 | 0
O=C(COc1c(Cl)cccc1Cl)NN1C(=O)CSC1=S | 0 | 17.8µM | 0[11.6 µM] | 0 | 0 | 0
O=[N+]([O-])c1ccc(-c2cc(-c3ccc(Cl)cc3)n[nH]2)cc1 | ? | 0 | 100µM | 0 | 0 | ?
O=C(COc1ccccc1)Nc1sc2c(c1C(=O)Nc1ccccc1)CCCCC2 | 79µM | ? | - | 0 | ? | 18µM

Compound activity as filed in PubChem BioAssay.
